Common to all, as to format: functional
The subject of experiment [1] is Plasmodium falciparum. The experiment can be described thus: GSK_TCMDC: Inhibition of Plasmodium falciparum 3D7 in whole red blood cells, using parasite LDH activity as an index of growth. Test compounds present at 2uM.
Experiment [2] relates to Plasmodium falciparum. The experiment can be described thus: GSK_TCMDC: Inhibition of Plasmodium falciparum Dd2 in whole red blood cells, using parasite LDH activity as an index of growth. Test compounds present at 2uM.
For a further experiment, the system named is HepG2. The experiment can be described thus: GSK_TCMDC: Percent inhibition of human HepG2 cell line. Test compounds present at 10uM.

Molecules are shown by their SMILES.

For orientation: Inhibition means the relative decrease from the control value, in per cent. Regarding `O=C(NC1CCN(Cc2ccccc2)CC1)c1cc(-c2cccnc2)nc2ccc(Cl)cc12`, the Inhibition in the experiment with Plasmodium falciparum [1] is 97%; in the experiment on Plasmodium falciparum [2], 26%; with HepG2, 0%.

Turning to `c1csc(-c2ccc3c(c2)CC(NCc2c[nH]c4cnccc24)C3)c1` (stereo unspecified), the Inhibition in the experiment with Plasmodium falciparum [1] was 100%; with Plasmodium falciparum [2], 34%; in the experiment on HepG2, 9%.

As for `O=C(N[C@H](Cc1ccc(Cl)cc1)C(=O)N1CCN(c2ccnc3cc(Cl)ccc23)CC1)[C@H]1Cc2ccccc2CN1.O=C(O)C(F)(F)F`, the Inhibition turned out to be 85% with Plasmodium falciparum [1], 41% in the experiment on Plasmodium falciparum [2] and 16% with HepG2.

As for `COc1ccc(OC)c(NC(=O)C2c3ccccc3C(=O)N(CC(C)C)C2c2cccs2)c1` (stereo unspecified), the values for the Inhibition in the experiment with Plasmodium falciparum [1], with Plasmodium falciparum [2] and in the experiment with HepG2 were 100%, 66% and 9%, respectively.

Consider `NC(=O)COc1c(C2CCN(CCCCNC(=O)c3ccc(-c4ccc(Cl)cc4)c(O)c3)CC2)ccc2c1CCCC2`, for which the values for the Inhibition in the experiment with Plasmodium falciparum [1], in the experiment with Plasmodium falciparum [2] and in the experiment with HepG2 were 100%, 72% and 97%, respectively.

With `CCC(=O)N(c1ccccc1)C1CCN(CCCC(NC(=O)Nc2cc(C(F)(F)F)cc(C(F)(F)F)c2)c2ccc(Cl)c(Cl)c2)CC1` (stereo unspecified), the Inhibition with Plasmodium falciparum [1] is given as 99%; in the experiment on Plasmodium falciparum [2] it was 18%; in the experiment on HepG2, 29%.

In the case of `O=C(Nc1ccc(C(=O)N(Cc2ccc3c(c2)OCO3)C2CCCC2)cc1)c1cccs1`, the Inhibition with Plasmodium falciparum [1] is listed as 97%; in the experiment with Plasmodium falciparum [2], 95%; with HepG2 it was 14%.

Take `COc1c(C=NNc2nc(=Nc3ccccc3)[nH]c(=Nc3ccccc3)[nH]2)ccc(Br)c1O`: the Inhibition came to 98% with Plasmodium falciparum [1], 37% with Plasmodium falciparum [2] and 63% with HepG2.

As for `Cc1cc(N2CCN(CC3CCCCC3)CC2)nc(Nc2ccc(Br)cc2)n1`, the results for the Inhibition in the experiment on Plasmodium falciparum [1], in the experiment with Plasmodium falciparum [2] and with HepG2 were 91%, 16% and 0%, respectively.

As to `OC(COc1ccccc1-c1nc2ccccc2o1)CN1CCCN(CCc2ccccc2)CC1` (stereo unspecified), the Inhibition with Plasmodium falciparum [1] is on record as 97%; in the experiment with Plasmodium falciparum [2] it was 2%; with HepG2 it was 39%.

Regarding `O=C(C=Cc1ccc(F)cc1)N1CCN(S(=O)(=O)c2ccc(Cl)cc2)CC1`, the figures for the Inhibition with Plasmodium falciparum [1], in the experiment with Plasmodium falciparum [2] and with HepG2 were 91%, 93% and 10%, respectively.

As for `CCN(CC)/C(=N/C(=N)Nc1ccc(Cl)c(Cl)c1)NCCCCCCN/C(=N\C(=N)Nc1ccc(Cl)c(Cl)c1)N(CC)CC`, the Inhibition in the experiment with Plasmodium falciparum [1] was determined as 94%; with Plasmodium falciparum [2], 90%; with HepG2, 1%.

Take `CSc1nc2nc(C)c(Cc3cccc(F)c3)c(C)n2n1`: the Inhibition in the experiment on Plasmodium falciparum [1] was found to be 87%; in the experiment on Plasmodium falciparum [2], 45%; with HepG2, 3%.

Consider `Nc1c(-c2ccc(C(=O)NCCNCc3ccccc3)cc2)cnn1-c1ccc(C(F)(F)F)cc1.O=C(O)C(F)(F)F`, for which the Inhibition with Plasmodium falciparum [1] is listed as 85%; in the experiment on Plasmodium falciparum [2] it was 2%; in the experiment with HepG2 it was 23%.

`CCN(CC)CCCC(C)Nc1c2cc(OC)ccc2nc2cc(Cl)c([N+](=O)[O-])cc12` (stereo unspecified): the Inhibition stood at 100% with Plasmodium falciparum [1], 89% in the experiment with Plasmodium falciparum [2] and 12% in the experiment on HepG2.

As for `O=C(Cc1cccc(Cl)c1)Nc1ccc(N2CCC(NCc3ccc4ncccc4c3)CC2)cc1`, the Inhibition with Plasmodium falciparum [1] is on record as 81%; with Plasmodium falciparum [2], 8%; with HepG2 it was 10%.

With `CCN(CC)CCN(Cc1ccc(-c2ccc(C(F)(F)F)cc2)cc1)C(=O)Cn1c(SCc2ccc(F)cc2)nc(=O)c2sccc21.O=C(O)C(O)C(O)C(=O)O`, the Inhibition in the experiment with Plasmodium falciparum [1] was determined as 100%; in the experiment on Plasmodium falciparum [2], 65%; with HepG2, 51%.

As for `O=C(NCCc1ccccc1)N(Cc1ccccc1-c1cccc(CNCCc2ccccc2)c1)C1CCN(Cc2ccccc2)CC1.O=C(O)C(F)(F)F`, the figures for the Inhibition in the experiment on Plasmodium falciparum [1], in the experiment on Plasmodium falciparum [2] and with HepG2 were 100%, 88% and 100%, respectively.

On to `CN(C)CCNc1ncnc2c1[nH]c1ccc(Br)cc12`, for which the Inhibition stood at 100% in the experiment on Plasmodium falciparum [1], 7% in the experiment on Plasmodium falciparum [2] and 2% in the experiment on HepG2.

With `O=C(Nc1ccc2c(ccn2C2CCCN(Cc3cc(F)cc(F)c3F)CC2)c1)c1ccco1` (stereo unspecified), the figures for the Inhibition in the experiment with Plasmodium falciparum [1], in the experiment on Plasmodium falciparum [2] and with HepG2 were 89%, 94% and 7%, respectively.

As for `CCC(C)c1ccc(NC(=O)Nc2ccnc3ccccc23)cc1.Cl` (stereo unspecified), the Inhibition in the experiment with Plasmodium falciparum [1] is 98%; in the experiment on Plasmodium falciparum [2], 42%; in the experiment on HepG2, 27%.

`CC1CN(c2cnn(C/C=C/c3ccc(NC(=O)c4ccc(Cl)cc4)cc3)c(=O)c2Cl)CC(C)N1.O=C(O)C(F)(F)F` (stereo unspecified): the Inhibition in the experiment with Plasmodium falciparum [1] amounted to 88%; in the experiment on Plasmodium falciparum [2] it was 82%; with HepG2, 25%.

For `Cl.Nc1c2c(nc3ccc(NC(=O)CCCCCc4ccccc4)cc13)CCCC2`, the figures for the Inhibition with Plasmodium falciparum [1], in the experiment with Plasmodium falciparum [2] and with HepG2 were 100%, 36% and 32%, respectively.

As for `COc1ccc2nccc(N3CCN(CCNCc4ccc5c(n4)NC(=O)CS5)CC3)c2n1.Cl`, the Inhibition in the experiment on Plasmodium falciparum [1] stood at 100%; with Plasmodium falciparum [2] it was 67%; in the experiment with HepG2 it was 10%.

As for `CS(=O)(=O)CCNCc1nc(-c2ccc3ncnc(Nc4ccc(OCc5cccc(F)c5)c(Cl)c4)c3c2)cs1.Cl`, the results for the Inhibition in the experiment with Plasmodium falciparum [1], in the experiment with Plasmodium falciparum [2] and with HepG2 were 98%, 34% and 8%, respectively.

`Nc1nccc2ccc(-c3cccc4ncccc34)cc12.O=C(O)C(F)(F)F`: the Inhibition in the experiment with Plasmodium falciparum [1] was found to be 98%; with Plasmodium falciparum [2] it was 94%; with HepG2, 40%.

As to `O=C(NCCN1CCC(NC(=O)c2ccc(-c3ccccn3)s2)CC1)c1ccc(Cl)c(Cl)c1.O=C(O)C(F)(F)F`, the Inhibition with Plasmodium falciparum [1] stood at 97%; with Plasmodium falciparum [2], 48%; in the experiment with HepG2 it was 24%.

The values above are taken from ChEMBL document CHEMBL1157539, “Thousands of chemical starting points for antimalarial lead identification” (Nature, 2010).
